PubChem BioAssay (NCATS)
Results filed as inconclusive are left out. Activity calls are given as the source filed them. Unless noted, calls come from the whole dose curve; as a rule, active = well fitted curve in the direction sought with a large enough effect; inconclusive = small, poorly fitted or top-dose-only effect, or another doubt; inactive = no such curve, though single readings can be large; an effect the other way counts as inactive or inconclusive.

How the values were obtained:
[1] = target: Ubiquitin carboxyl-terminal hydrolase 1 (Homo sapiens) (UniProt O94782); experiment: Inhibitors of USP1/UAF1: Pilot qHTS (AID 504865);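 note: rhodamine fluorescence freed from ubiquitin-rhodamine substrate followed over time; top concentration of the series differs between compounds; nearly all actives have a fitted effect of over 35% in size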
Summary of the method: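 USP1/UAF1 complex (1nM) preincubated with compound 15 min at room temperature, then Ub-Rho substrate (150nM final) added. Fluorescence read kinetically at 480/540 nm, 6 reads every 60 seconds. Buffer: 50mM HEPES pH 7.8, 0.5mM EDTA, 0.1 mg/ml BSA, 1mM TCEP, 0.01% Tween-20.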

[2] = S16 Schwann cell viability assay (CellTiter-Glo assay) (AID 624031);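 note: cellular ATP luminescence as a viability measure; nearly all actives have a fitted effect of over 70% in size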
Summary of the method: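 Native S16 rat Schwann cells in DMEM/10% FBS without phenol red were incubated overnight, then exposed to compounds for 24 h at 37 °C/5% CO2. Viability was read as ATP luminescence (CellTiter-Glo), normalized to no-cell wells and DMSO (0%).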

[3] = S16 Schwann cell PMP22 intronic element firefly luciferase assay (AID 624032); note: nearly all actives have a fitted effect of over 30% in size; note: potency is the fitted concentration of half-maximal effect
Summary of the method: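 Rat S16 Schwann cells stably carrying firefly luciferase driven by a PMP22 intronic element, in 10% FBS, treated 24 h at 37 C. ONE-Glo luminescence normalized to PTC124 control and DMSO (0%); curves classed by r2, magnitude and activity.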

[4] = S16 Schwann cell PMP22 intronic element beta-lactamase assay (AID 624044; calls by dose curve; note: nearly all actives have a fitted effect of over 15% in size; note: potency is the fitted concentration of half-maximal effect); details: S16 rat Schwann cells, PMP22 element beta-lactamase FRET, 24 h; ratio activity, negative = inhibition: at 38.3 µM (top of the series)
Summary of the method: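 Beta-lactamase reporter under a PMP22 intronic regulatory element in stable S16 rat Schwann cells; 24 h compound exposure. 460 nm blue signal normalized between DMSO (0%) and potassium clavulanate, with 535 nm FRET tracking viability; curves classed by r2 and response.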

[5] = tested on: CP266; experiment: qHTS profiling for inhibitors of Plasmodium falciparum proliferation (AID 504749); note: nearly all actives have a fitted effect of over 60% in size; note: potency is the fitted concentration of half-maximal effect; details: P. falciparum in erythrocytes, SYBR Green DNA, 72 h; series mostly up to 28.7 µM
Summary of the method: (§1)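 Each compound contacts P. falciparum-infected red blood cells for 72 h at 37 C; lysis buffer (Tris, EDTA, saponin, Triton X, SYBR Green I) is added and fluorescence measured next morning; values normalized to controls.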

[6] = tested on: W2; experiment: as above; details: P. falciparum in erythrocytes, SYBR Green DNA, 72 h; series mostly up to 28.7 µM
Summary of the method: as §1

[7] = Confirmation and Secondary Assay for Modulators of Hemoglobin Beta Chain Splicing at IVS2 705 locus (AID 930);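 note: HeLa cells stably expressing the EGFP-705 splicing reporter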
Summary of the method: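 HeLa cells stably carrying EGFP interrupted by mutant beta-globin IVS2-705 intron (CMV-driven) were seeded at 500 cells/well, treated next day with compound for 2 days at 37C; corrected splicing restores EGFP, read as total peak GFP intensity per well.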

[8] = target: Cytochrome P450 3A4 (Homo sapiens) (UniProt P08684); experiment: qHTS Assay for Inhibitors and Substrates of Cytochrome P450 3A4 (AID 884); note: nearly all actives have a fitted effect of over 50% in size
Summary of the method: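 Luminescent readout of luciferin produced by CYP3A4 (20 nM) dealkylation of Luciferin-PPXE, 25 uM (its KM). NADPH-driven reaction ran 60 min at RT after 10 min compound preincubation; data scaled to 57 uM ketoconazole as 100% inhibition.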

Measured: Potency

Cytochrome P450 3A4 (Homo sapiens), sequence (P08684 whole entry, looked up): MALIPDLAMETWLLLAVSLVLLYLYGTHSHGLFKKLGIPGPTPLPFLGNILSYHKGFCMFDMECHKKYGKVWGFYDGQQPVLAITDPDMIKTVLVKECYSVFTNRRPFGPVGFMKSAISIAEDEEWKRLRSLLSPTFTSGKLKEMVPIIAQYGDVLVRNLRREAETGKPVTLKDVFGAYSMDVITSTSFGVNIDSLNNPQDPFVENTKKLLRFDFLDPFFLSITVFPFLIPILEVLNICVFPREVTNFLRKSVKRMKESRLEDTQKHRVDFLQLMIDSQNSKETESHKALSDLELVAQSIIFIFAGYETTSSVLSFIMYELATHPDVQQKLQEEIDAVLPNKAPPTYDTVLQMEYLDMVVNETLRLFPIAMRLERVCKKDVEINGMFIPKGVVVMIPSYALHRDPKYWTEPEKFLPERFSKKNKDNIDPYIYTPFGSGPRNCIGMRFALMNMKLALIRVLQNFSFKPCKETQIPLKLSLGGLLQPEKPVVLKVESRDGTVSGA
Ubiquitin carboxyl-terminal hydrolase 1 (Homo sapiens), sequence (O94782 whole entry, looked up): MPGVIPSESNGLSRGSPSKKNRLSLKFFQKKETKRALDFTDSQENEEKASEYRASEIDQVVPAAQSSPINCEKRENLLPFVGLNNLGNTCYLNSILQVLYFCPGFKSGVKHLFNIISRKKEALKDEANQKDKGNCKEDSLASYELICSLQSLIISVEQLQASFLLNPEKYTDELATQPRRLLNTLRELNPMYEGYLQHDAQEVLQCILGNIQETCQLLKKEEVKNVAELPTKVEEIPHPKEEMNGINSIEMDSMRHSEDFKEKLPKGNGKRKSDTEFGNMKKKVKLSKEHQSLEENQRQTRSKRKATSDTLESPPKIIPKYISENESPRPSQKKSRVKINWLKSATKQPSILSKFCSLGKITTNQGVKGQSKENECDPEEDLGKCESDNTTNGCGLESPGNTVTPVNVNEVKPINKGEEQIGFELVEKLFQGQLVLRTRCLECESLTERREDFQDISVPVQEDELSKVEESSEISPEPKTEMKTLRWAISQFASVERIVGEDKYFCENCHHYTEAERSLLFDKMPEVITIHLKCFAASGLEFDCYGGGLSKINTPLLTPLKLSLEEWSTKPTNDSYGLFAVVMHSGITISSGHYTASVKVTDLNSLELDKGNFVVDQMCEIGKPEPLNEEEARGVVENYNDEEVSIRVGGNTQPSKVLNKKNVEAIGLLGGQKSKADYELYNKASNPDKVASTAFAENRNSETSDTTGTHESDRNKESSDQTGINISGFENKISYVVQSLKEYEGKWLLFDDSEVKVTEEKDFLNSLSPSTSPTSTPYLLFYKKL

CC1(C)OC[C@@H]2O[C@@]3(C(=O)O)OC(C)(C)O[C@@H]3[C@@H]2O1
inactive: [1] | [2] | [3] | [4] | [5]

CCCCCCCCCCCCCCCC(=O)OCC(COP(=O)(O)OCC[N+](C)(C)C)OC(=O)CCCCCCCCCCCCCCC (centres undefined)
inactive: [1] | [2] | [4] | [5] | [6]

CC(c1ncncc1F)[C@](O)(Cn1cncn1)c1ccc(F)cc1F (some centres undefined)
inactive: [1] | [2] | [4] | [5] | [6]

CCC(C(=O)O)C1OC(C(C)C(O)C(C)C(=O)C(CC)C2OC3(C=CC(O)C4(CCC(C)(C5CCC(O)(CC)C(C)O5)O4)O3)C(C)CC2C)C(C)CC1C (centres undefined)
active: [3] 102 nM | [4] 6300 nM | [5] 151 nM
inactive: [1]

CO/N=C(/C(=O)N[C@@H]1C(=O)N2C(C(=O)O)=C(CSc3nc(C)c(CC(=O)O)s3)CS[C@H]12)c1csc(N)n1
inactive: [1] | [2] | [4] | [5] | [6]

O=C1[C@@H]2C[C@@H]3C[C@H]1C[C@@](O)(C3)C2
inactive: [1] | [2] | [4] | [5] | [6]

CC(C)C[C@@H](NC(=O)[C@@H](Cc1ccccc1)NC(=O)c1cnccn1)B(O)O
inactive: [1] | [2]
active: [4] 22.4 nM | [5] 379 nM | [6] 60.1 nM

C=C1[C@@H]2CC[C@H](C2)C1(C)C
inactive: [1] | [2] | [4] | [5] | [6]

OCCOC[C@H]1O[C@H](OCCO)[C@H](OCCO)[C@@H](OCCO)[C@@H]1OCCO (tested in a mixture with another compound)
inactive: [1] | [2] | [3] | [5] | [6]

C=NC(C(=O)NC1C(=O)N2C1SC(C)(C)C2C(=O)O)c1ccccc1 (centres undefined)
not listed: [1] | [8]
inactive: all other assays above

O=C(OC[C@@H]1O[C@@](O)(COC(=O)c2cccnc2)[C@H](OC(=O)c2cccnc2)[C@H]1OC(=O)c1cccnc1)c1cccnc1
active: [3] 2560 nM
not listed: [7] | [8]
inactive: all other assays above

CC[C@@]1(O)C[C@H](O[C@H]2C[C@@H](N(C)C)[C@@H](O[C@H]3C[C@@H](O)[C@@H](O[C@H]4CCC(=O)[C@@H](C)O4)[C@@H](C)O3)[C@@H](C)O2)c2c(cc3c(c2O)C(=O)c2c(O)cccc2C3=O)[C@H]1C(=O)OC
active: [4] 199 nM | [5] 1200 nM | [6] 151 nM

CNC(=O)C(N)CSC(C)C1=C(C)c2cc3[n-]c(cc4nc(cc5[n-]c(cc1n2)c(C)c5CCC(=O)O)C(CCC(=O)O)=C4C)c(C)c3C(C)SCC(N)C(=O)NC.[Fe+2] (centres undefined)
inactive: [1] | [2] | [4] | [5] | [6]

CC1OC(OC2CCC3(C)C(CCC4C3CC(O)C3(C)C(C5=CC(=O)OC5)CCC43O)C2)CC(O)C1OC1CC(O)C(OC2CC(O)C(OC3OC(CO)C(O)C(O)C3O)C(C)O2)C(C)O1 (centres undefined)
not listed: [7] | [8]
inactive: all other assays above

COc1cccc(OC)c1C(=O)NC1C(=O)N2C1SC(C)(C)C2C(=O)O (centres undefined)
not listed: [1] | [3]
inactive: all other assays above

CC(C)(C)C(=O)OCC(=O)C1CCC2C3CCC4=CC(=O)CCC4(C)C3CCC12C (centres undefined)
inactive: [1] | [4] | [5] | [6]

OCCN1CC(O)C(O)C(O)C1CO (centres undefined)
not listed: [3]
inactive: all other assays above

CC1(C)C2CC[C@]1(C)[C@@H](O)C2
inactive: [1] | [2] | [4] | [5] | [6]

OC[C@@H]1O[C@](CO)(O[C@H]2O[C@H](CO)[C@@H](O)[C@H](O)[C@H]2O)[C@H](O)[C@H]1O
inactive: [1] | [2] | [4] | [5] | [6]

OCC1O[C@@H](O[C@@H]2C(CO)OC(O)C(O)C2O)C(O)C(O)C1O (some centres undefined)
inactive: [1] | [2] | [4] | [5] | [6]

O=C1NC(=O)C2C3C=CC(C3)C12 (centres undefined)
inactive: [1] | [3] | [4] | [5] | [6]

CCCCCCCCCCCC(=O)OCC(O)C1OCC(O)C1O (centres undefined)
inactive: [2] | [5] | [6]

CC1(C)SC2C(NC(=O)C(C(=O)O)c3ccccc3)C(=O)N2C1C(=O)O (centres undefined)
not listed: [8]
inactive: all other assays above

CCN1CCN(C(=O)NC(C(=O)NC2C(=O)N3C(C(=O)O)=C(CSc4nnnn4C)CSC23)c2ccc(O)cc2)C(=O)C1=O (centres undefined)
not listed: [4]
inactive: all other assays above

NC[C@@H]1O[C@H](OC2[C@@H](CO)O[C@@H](OC3[C@H](O)[C@H](N)C[C@H](N)[C@H]3OC3O[C@H](CO)[C@@H](O)[C@H](O)[C@@H]3N)[C@H]2O)C(N)[C@H](O)[C@@H]1O (some centres undefined)
inactive: [2] | [3] | [4] | [5] | [6]
